# Measured values published in ChEMBL document CHEMBL2218924, “A broad activity screen in support of a chemogenomic map for kinase signalling research and drug discovery” (Biochem J, 2013).
# What was measured:
# [1] = target: T1, Ephrin type-A receptor 3 (Homo sapiens) (UniProt P29320); conditions: at 10 µM
# T1 sequence (whole entry): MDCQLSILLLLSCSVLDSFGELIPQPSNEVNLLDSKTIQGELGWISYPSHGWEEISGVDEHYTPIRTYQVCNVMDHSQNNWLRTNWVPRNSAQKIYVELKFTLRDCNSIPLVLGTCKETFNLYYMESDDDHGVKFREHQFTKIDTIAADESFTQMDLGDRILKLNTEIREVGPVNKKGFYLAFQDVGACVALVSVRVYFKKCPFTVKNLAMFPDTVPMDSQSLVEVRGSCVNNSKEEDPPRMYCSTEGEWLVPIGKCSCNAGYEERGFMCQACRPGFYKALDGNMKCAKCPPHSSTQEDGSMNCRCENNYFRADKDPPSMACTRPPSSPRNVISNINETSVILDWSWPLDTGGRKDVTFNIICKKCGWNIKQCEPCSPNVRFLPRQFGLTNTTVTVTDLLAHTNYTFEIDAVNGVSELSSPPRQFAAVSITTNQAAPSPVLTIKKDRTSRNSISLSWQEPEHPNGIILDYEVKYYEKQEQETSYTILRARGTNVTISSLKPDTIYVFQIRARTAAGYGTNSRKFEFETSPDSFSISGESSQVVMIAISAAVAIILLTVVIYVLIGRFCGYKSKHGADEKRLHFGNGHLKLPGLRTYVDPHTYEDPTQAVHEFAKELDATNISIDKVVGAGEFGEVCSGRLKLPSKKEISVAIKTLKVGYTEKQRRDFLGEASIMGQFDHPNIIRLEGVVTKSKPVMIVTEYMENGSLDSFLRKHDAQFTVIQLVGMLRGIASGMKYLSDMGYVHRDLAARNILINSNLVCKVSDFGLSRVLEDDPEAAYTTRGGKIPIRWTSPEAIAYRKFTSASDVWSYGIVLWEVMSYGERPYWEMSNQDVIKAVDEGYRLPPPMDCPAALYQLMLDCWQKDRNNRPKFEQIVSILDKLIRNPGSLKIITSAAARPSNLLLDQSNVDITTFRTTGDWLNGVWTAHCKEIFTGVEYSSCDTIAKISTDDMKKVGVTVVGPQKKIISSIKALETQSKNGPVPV
# [2] = target: Ephrin type-A receptor 4 (Homo sapiens) (UniProt P54764); conditions: at 1 µM
# [3] = target: Ephrin type-A receptor 4 (Homo sapiens) (UniProt P54764); conditions: at 10 µM
# [4] = target: Ephrin type-A receptor 5 (Homo sapiens) (UniProt P54756); conditions: at 1 µM
# [5] = target: Ephrin type-A receptor 5 (Homo sapiens) (UniProt P54756); conditions: at 10 µM
# [6] = target: Ephrin type-A receptor 7 (Homo sapiens) (UniProt Q15375); conditions: at 1 µM
# [7] = target: Ephrin type-A receptor 7 (Homo sapiens) (UniProt Q15375); conditions: at 10 µM
# [8] = target: T2, Ephrin type-A receptor 8 (Homo sapiens) (UniProt P29322); conditions: at 1 µM
# T2 sequence (whole entry): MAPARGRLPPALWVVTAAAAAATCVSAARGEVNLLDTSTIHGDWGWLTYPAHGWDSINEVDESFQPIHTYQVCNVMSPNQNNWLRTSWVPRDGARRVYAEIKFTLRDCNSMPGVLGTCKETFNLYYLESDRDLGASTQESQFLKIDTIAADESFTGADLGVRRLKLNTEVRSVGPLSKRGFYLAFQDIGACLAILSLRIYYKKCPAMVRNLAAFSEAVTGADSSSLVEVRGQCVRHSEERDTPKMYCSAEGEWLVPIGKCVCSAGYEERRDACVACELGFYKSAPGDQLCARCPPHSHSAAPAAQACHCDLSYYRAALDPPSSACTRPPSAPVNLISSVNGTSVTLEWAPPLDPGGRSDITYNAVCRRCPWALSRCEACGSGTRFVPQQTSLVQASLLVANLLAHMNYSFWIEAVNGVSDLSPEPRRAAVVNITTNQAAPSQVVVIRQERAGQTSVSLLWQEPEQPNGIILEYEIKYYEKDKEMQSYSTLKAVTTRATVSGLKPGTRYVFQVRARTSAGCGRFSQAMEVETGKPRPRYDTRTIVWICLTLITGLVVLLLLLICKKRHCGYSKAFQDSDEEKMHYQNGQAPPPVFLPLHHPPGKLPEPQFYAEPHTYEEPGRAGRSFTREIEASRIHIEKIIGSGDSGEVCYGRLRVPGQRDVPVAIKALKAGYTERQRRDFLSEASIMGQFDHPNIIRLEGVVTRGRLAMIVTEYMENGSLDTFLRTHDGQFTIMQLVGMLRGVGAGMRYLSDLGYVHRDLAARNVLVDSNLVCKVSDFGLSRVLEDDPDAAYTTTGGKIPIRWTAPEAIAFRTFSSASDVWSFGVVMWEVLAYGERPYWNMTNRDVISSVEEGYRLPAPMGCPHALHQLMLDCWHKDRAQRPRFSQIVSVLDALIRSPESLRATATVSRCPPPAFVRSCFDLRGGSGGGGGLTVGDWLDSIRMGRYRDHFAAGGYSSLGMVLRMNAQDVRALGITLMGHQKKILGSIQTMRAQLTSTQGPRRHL
# [9] = target: T2, Ephrin type-A receptor 8 (Homo sapiens); conditions: at 10 µM
# [10] = target: T3, Ephrin type-B receptor 1 (Homo sapiens) (UniProt P54762); conditions: at 1 µM
# T3 sequence (whole entry): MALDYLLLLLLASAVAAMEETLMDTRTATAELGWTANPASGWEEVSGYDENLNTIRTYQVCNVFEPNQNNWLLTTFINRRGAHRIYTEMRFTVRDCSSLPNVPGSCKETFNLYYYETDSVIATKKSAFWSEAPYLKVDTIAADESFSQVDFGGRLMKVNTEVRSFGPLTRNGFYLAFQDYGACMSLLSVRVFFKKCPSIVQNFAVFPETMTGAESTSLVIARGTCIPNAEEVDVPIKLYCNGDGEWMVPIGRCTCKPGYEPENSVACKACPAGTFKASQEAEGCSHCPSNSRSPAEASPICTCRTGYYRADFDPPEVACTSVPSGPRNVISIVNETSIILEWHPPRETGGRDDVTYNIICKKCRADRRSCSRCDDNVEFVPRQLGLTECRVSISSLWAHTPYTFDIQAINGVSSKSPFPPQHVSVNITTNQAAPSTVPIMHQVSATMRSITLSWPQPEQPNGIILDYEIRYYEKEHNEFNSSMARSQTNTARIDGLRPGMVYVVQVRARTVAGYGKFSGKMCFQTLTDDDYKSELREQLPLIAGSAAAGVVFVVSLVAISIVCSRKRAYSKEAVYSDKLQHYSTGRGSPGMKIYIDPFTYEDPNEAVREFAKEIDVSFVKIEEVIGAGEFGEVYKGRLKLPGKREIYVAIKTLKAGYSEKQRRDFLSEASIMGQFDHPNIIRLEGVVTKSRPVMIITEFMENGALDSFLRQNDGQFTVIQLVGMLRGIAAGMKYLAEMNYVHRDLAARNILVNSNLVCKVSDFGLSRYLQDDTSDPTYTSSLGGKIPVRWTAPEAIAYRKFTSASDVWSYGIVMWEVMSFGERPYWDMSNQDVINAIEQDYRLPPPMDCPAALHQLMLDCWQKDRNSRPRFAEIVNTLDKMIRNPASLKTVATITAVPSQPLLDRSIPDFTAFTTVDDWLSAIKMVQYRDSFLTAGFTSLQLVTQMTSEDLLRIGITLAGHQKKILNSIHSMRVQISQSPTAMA
# Chain of Ephrin type-A receptor 7 (Homo sapiens) (Q15375 28-998 limits assumed): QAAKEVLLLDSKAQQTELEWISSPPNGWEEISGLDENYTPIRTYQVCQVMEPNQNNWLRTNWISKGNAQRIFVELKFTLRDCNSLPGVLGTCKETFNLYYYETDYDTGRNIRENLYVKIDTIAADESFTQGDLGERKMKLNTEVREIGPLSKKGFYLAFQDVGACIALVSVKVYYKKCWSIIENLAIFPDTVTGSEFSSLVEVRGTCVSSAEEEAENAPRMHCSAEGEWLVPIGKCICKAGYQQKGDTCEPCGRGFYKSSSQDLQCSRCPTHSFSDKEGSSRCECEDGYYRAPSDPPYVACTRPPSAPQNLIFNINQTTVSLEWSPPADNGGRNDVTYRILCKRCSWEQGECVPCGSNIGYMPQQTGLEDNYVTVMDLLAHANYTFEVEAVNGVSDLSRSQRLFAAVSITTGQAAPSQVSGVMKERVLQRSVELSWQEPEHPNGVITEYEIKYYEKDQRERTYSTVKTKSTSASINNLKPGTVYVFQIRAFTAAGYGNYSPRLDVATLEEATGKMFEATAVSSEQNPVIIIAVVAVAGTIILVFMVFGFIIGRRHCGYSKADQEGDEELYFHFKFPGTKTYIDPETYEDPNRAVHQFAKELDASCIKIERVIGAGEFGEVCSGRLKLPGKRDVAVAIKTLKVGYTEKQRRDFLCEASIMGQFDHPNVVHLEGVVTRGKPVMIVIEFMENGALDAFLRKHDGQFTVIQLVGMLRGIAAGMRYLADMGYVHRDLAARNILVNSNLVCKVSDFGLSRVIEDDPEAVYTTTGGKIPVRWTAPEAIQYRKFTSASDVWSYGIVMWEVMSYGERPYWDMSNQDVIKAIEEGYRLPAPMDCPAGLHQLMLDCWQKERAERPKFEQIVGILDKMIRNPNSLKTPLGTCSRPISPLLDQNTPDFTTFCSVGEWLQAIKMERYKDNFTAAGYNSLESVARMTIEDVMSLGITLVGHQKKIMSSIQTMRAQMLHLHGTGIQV
# Chain of Ephrin type-A receptor 4 (Homo sapiens) (P54764 whole entry): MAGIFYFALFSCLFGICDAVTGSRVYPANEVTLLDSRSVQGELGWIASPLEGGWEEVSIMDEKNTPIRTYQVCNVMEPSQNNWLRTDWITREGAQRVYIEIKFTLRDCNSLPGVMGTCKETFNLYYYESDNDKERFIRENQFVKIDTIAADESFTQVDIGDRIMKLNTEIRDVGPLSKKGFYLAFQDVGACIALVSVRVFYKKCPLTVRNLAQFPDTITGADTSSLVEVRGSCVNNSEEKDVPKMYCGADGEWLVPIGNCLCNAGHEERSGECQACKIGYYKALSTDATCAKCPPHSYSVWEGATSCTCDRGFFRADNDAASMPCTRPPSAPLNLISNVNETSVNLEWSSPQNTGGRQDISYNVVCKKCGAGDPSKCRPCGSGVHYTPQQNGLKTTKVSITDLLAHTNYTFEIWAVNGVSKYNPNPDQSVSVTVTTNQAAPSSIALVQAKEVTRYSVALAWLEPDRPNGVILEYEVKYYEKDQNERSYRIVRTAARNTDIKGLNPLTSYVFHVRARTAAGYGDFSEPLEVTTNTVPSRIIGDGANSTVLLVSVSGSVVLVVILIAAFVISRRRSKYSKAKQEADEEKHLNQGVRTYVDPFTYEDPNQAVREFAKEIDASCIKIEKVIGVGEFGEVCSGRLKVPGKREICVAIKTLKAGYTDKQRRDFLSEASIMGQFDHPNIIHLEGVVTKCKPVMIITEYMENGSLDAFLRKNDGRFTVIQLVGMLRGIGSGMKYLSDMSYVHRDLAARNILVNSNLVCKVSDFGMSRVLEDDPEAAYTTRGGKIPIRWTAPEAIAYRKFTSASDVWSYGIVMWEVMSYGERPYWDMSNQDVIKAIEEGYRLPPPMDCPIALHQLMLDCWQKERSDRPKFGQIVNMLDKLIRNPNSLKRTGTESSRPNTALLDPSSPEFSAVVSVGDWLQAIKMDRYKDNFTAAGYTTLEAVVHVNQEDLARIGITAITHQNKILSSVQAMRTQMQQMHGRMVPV
# Chain of Ephrin type-A receptor 5 (Homo sapiens) (P54756 whole entry): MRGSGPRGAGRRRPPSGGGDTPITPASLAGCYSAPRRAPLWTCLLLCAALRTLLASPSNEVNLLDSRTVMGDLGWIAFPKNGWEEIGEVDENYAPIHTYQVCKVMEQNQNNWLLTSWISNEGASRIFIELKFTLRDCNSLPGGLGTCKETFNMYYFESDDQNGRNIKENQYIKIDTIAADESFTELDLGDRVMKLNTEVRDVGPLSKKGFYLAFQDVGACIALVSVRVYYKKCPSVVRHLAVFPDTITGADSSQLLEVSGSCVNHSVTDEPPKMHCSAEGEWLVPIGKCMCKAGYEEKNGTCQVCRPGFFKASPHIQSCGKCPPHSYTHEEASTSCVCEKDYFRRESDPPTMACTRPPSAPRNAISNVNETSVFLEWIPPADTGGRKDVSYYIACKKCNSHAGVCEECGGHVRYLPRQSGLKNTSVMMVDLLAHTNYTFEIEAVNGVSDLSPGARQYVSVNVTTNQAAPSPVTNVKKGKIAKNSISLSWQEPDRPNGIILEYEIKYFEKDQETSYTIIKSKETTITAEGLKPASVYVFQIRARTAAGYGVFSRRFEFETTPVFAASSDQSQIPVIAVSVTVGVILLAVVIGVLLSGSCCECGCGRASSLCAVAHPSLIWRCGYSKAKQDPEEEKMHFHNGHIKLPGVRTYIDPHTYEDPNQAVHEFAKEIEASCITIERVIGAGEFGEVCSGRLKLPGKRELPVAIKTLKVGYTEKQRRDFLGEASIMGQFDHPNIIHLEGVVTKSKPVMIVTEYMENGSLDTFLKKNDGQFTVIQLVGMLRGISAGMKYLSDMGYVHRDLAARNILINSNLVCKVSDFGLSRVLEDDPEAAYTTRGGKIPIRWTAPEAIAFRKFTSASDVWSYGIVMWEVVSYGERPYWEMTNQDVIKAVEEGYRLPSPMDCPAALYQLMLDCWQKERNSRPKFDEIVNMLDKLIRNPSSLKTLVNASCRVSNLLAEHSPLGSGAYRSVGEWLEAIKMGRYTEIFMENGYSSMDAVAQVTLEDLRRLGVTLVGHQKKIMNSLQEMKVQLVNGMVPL
structure (smiles),measurement,setting,value
Cc1ccc(NC2=CC(=O)c3sc(C)nc3C2=O)cc1,residual activity,[1],97%
same,residual activity,[2],101%
same,residual activity,[3],112%
same,residual activity,[4],110%
same,residual activity,[5],100%
same,residual activity,[6],90%
same,residual activity,[7],83%
same,residual activity,[8],89%
same,residual activity,[9],96%
same,residual activity,[10],81%
